Bioassay records from PubChem BioAssay.
This is a sample that favours compounds with a hit; in the whole collection about 12% have one here.
PLK1 PBD inh: blocks phosphopeptide binding to human PLK1 polo-box domain. actives 2.8% (n = 360,000). AID 720504. Potency, µM, usual class: inhibitors. Plk1 PBD binding of FITC phosphopeptide, fluorescence polarization; note: series mostly up to about 57 µM; nearly all actives have a fitted effect of over 65% in size
Gal4-VP16 FLuc: inhibits Gal4-VP16 luciferase reporter, ROR gamma counter-screen. Drosophila S2 Gal4-VP16 UAS-luciferase, luminescence, 20 h. Potency, µM (highest dose often 53.6 µM), actives largely listed as inhibitors. actives 3.5% (n = 310,000);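 note: Gal4-VP16 expression switched on by copper sulfate through the metallothionein promoter; nearly all actives have a fitted effect of over 50% in size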
Sfp PPTase inh: blocks B. subtilis Sfp PPTase activity. Q9F4F7. Biochemical Sfp PPTase activity, qHTS. Potency, µM, actives largely listed as inhibitors. actives 3.5% (n = 310,000);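 note: the enzyme is Sfp with the accession as filed and its product quenches rhodamine fluorescence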
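With Hepes-Na pH 7.6 buffer containing 10 mM MgCl2, Sfp (15 nM) modified BHQ-2-YbbR (12.5 uM) using rhodamine-CoA (5 uM). Two reads 30 minutes apart at 525/598 nm yielded each well's rate.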
RORgamma inh: blocks mouse ROR gamma transcriptional activity. Drosophila S2 Gal4-RORgamma UAS-luciferase reporter, 20 h. Potency, µM (doses to about 53.6 µM), actives largely listed as inhibitors. actives 5.4% (n = 310,000). AID 2551; note: nearly all actives have a fitted effect of over 60% in size
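Stable Schneider cell line, Gal4 DNA-binding domain fused to ROR gamma, UAS-luciferase. Cmpd 1 hr RT → CuSO4 700 uM final → 20 hr RT → luciferase reagent 10 min → luminescence.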
ALDH1A1 inh: ALDH1A1 (human) enzyme inhibition; Purified ALDH1A1, NADH fluorescence, propionaldehyde substrate; Potency, µM (doses to about 75.3 µM), most hits filed as inhibitors; actives 7.3% (n = 220,000); active = well fitted inhibition curve with a large enough effect, not every such curve was filed as active; inconclusive = small, poorly fitted or top-dose-only effect, or another doubt; inactive = no such curve, though single readings can be large or run the other way
Target sequence (P00352 whole entry, looked up): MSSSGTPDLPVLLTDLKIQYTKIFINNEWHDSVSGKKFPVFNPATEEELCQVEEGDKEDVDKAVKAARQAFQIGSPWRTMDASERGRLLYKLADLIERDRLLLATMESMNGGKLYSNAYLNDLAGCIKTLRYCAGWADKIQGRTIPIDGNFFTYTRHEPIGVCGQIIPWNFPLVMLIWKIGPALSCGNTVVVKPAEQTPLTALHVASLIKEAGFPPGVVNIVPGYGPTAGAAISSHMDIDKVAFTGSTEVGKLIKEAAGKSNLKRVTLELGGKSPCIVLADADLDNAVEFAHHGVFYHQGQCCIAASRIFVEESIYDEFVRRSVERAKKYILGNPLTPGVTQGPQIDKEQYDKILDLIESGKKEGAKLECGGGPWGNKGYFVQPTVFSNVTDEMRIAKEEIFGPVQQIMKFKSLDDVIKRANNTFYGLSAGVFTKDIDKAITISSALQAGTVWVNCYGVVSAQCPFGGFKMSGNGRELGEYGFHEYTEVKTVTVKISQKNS
Hits are given with their value; 0 = inactive; ? = inconclusive; - = not tested or not shown; [ ] = another dose, or the depositor's remark. Unless noted, calls come from the whole dose curve; as a rule, active = well fitted curve in the direction sought with a large enough effect; inconclusive = small, poorly fitted or top-dose-only effect, or another doubt; inactive = no such curve, though single readings can be large; an effect the other way counts as inactive or inconclusive.

SMILES	PLK1 PBD inh	Gal4-VP16 FLuc	Sfp PPTase inh	RORgamma inh	ALDH1A1 inh
COc1ccc(CC(=O)N2N=C(C)CC2(O)c2cccnc2)cc1 (stereo not drawn)	0	0	0	0	0
O=[N+]([O-])c1cccc(NC(=S)Nc2nc(-c3ccc(Cl)cc3Cl)cs2)c1	-	3.16µM	0	2µM	-
CCN1C(=O)c2ccc(C(=O)NCc3ccccc3)cc2C1=O	0	-	0	0[0.365 µM]	4.5µM
COc1ccc(C(=O)N2CCC[C@@]3(CCN(c4ncccn4)C3)C2)cc1	-	0	0	0	?
CCOc1ccc(-c2ccc(C3=CC(=O)C[C@H](c4ccc(F)cc4)C3)cc2)cc1	0	-	-	-	-
CC(C)=CCC/C(C)=C/CO/N=C1/C[C@@H](O)[C@@H](O)[C@@H]2[C@@H]3C(=O)N([C@@H](C)c4ccccc4)C(=O)[C@H]3CC[C@@H]12	-	0[10 µM]	0	0[10 µM]	0[13.5 µM]
CC(=O)c1c(C)[nH]c(C(=O)N2CCCC(C)C2)c1C (stereo not drawn)	0	0	0	0	-
CCOc1ccc(OCCSc2nnnn2C2CCCCC2)cc1	0	0	0	0	16µM
O=C(O)C(O)C(O)C(O)C(O)C(=O)O (stereo not drawn)	-	0	0	0	0
COc1ccc(OCC(=O)N2CCc3c([nH]c4ccccc34)C2c2ccccn2)cc1 (stereo not drawn)	0	0	0	0	0.45µM
O=[N+]([O-])c1ccc(Cl)c(/C=N/n2c(COc3ccccc3)n[nH]c2=S)c1	24µM	0	?	?	14µM
O=C(N[C@@]1(C(=O)O)C[C@@H]1c1ccccc1)c1ccccc1	-	-	-	-	0[13.5 µM]
O=c1c(O)c(-c2cc(O)c(O)c(O)c2)oc2cc(O)cc(O)c12	9.5µM	0	2.8µM	0	3.5µM
COc1ccc(OC)c(C(O)c2ncc(-c3ccccc3OC)[nH]2)c1 (stereo not drawn)	0	-	-	-	-
CCCCn1c(N)c(N(C(=O)CSc2nncn2-c2ccccc2)C2CCCC2)c(=O)[nH]c1=O	0	-	-	-	-
CC(=O)Nc1ncc([N+](=O)[O-])s1	-	0	0	0	-
CCc1ccccc1NC(=O)NC1CCCCCCC1	0	0	0	0	-
Cc1cc(C)cc(OCC(=O)Nc2ccc(CN3CCCCC3)cc2)c1	0	0[10 µM]	0	0	0
CCCC(=O)NC(c1ccccc1OC)c1ccc2cccnc2c1O (stereo not drawn)	?	2.2µM	0	5µM	0
CN(C)c1ccc(-c2cncnc2NCCN2CCOCC2)cc1	-	0	79.4µM	?	0
CCc1ccccc1NC(=O)CN(C)Cc1c(O)ccc2ccccc12	11.9µM	?	0	0	-
COc1ccc(C2=CC3=C(Br)C(=O)C(C)(OC(=O)CCc4ccccc4)C(=O)C3=CO2)cc1 (stereo not drawn)	-	0	0	0	0
Cc1cc[n+](-c2ccccc2)c2ccccc12	0	11µM	0	0	0
COc1cc(/C=N/NC(=O)Cn2nnc3ccccc32)ccc1O	0	0	0	0	0
CSc1nsc2nc(=O)c(/C=C3\C=Nc4ccccc43)c(N)n12	?	0	0	?	0
SMILES	PLK1 PBD inh	Gal4-VP16 FLuc	Sfp PPTase inh	RORgamma inh	ALDH1A1 inh
CC1C(=O)NN=C1c1ccc([N+](=O)[O-])cc1 (stereo not drawn)	0	-	-	-	-
O=C1CC(N2CCN(c3ccccc3Cl)CC2)C(=O)N1c1cccc(F)c1 (stereo not drawn)	0	0	0	0	11.2µM
CCOC(=O)c1sc(=S)n(CC)c1N	0	0	0	0	0
O=c1c2ccccc2oc2ccccc12	-	0	0	0	?
Cc1ccc(C)c(NC(=S)NCc2cccs2)c1	0	11µM	0	4µM	0
CCCCC(C(=O)NC1CCCC1)N(Cc1ccco1)C(=O)Cn1nnc(-c2ccc(F)cc2)n1 (stereo not drawn)	23.8µM	0	0	0	0
C=CCSc1nc2[nH]ncc2c(=O)[nH]1	29.9µM	0	0	0	0
Cc1ccc(C2c3c(oc4cc(C)c(C)cc4c3=O)C(=O)N2CCCN2CCOCC2)cc1 (stereo not drawn)	0	0	0	0	11.2µM
CCOC(=O)[C@]12CCC=C1N(Cc1ccco1)C(=O)[C@H](CC(=O)NCCCOC)C2	0	-	-	-	-
Cc1ccnc(NC(=O)/C=C/c2ccccc2Cl)c1	0	5.6µM	0	3.5µM	0
COc1cc(OC)c(Cl)cc1N	6.7µM	0	0	0	0
CSC1=C(C#N)C(c2ccccc2)C(C(C)=O)=C(C)N1 (stereo not drawn)	0	0	0	0	0
O=C(NC(=S)NNC(=O)c1ccccc1O)c1cccc([N+](=O)[O-])c1	0	0	0	0	-
Cc1cc2nc(-c3cccnc3SCC(=O)NCc3ccco3)[nH]c2cc1C	0	13µM	40µM	11µM	?
CC(=O)NS(=O)(=O)c1ccc(NC(=O)COc2ccc(C(=O)c3ccccc3)cc2)cc1	0	0	0	0	10µM
N/C(=N\OC(=O)c1ccc2c(c1)OCO2)c1cccc([N+](=O)[O-])c1	0	0	0	0	0
CCN(CC)c1ccc(C2N(C(=O)N3CCOCC3)CCN2S(=O)(=O)c2ccc(C)cc2)cc1 (stereo not drawn)	0	0	0	0	7.94µM
CN1C(=O)/C(=C/c2coc3ccc(O)cc3c2=O)SC1=S	0	0	0	0	0
O=C(COC(=O)c1ccc2c(c1[N+](=O)[O-])C(=O)c1ccccc1C2=O)NC1CC1	0	18µM	0	?	?
S=c1[nH]nc(-c2ccc3ccccc3n2)n1-c1ccccc1Cl	?	0	0	0	0
O=C(NC1CCCCC1)c1sc(=S)n2c1[nH]c(=O)c1ccccc12	23.8µM	0	0	0	3.16µM
Cc1ccccc1C(=O)Nc1cc(S(=O)(=O)N2CCCCC2)ccc1N1CCN(C)CC1	6µM	0	0	0	0
COc1ccc(/C=C2/C(=O)ON=C2C)cc1Cl	2.1µM	0	79µM	0	-
COc1ccc(/C=N/Nc2ccc(C(=O)O)cc2)cc1Br	0	0	0	40µM	?
CC(C)CCN1C(=O)c2ccc(C(=O)NCc3ccco3)cc2C1=O	0	0	0	?	11µM
SMILES	PLK1 PBD inh	Gal4-VP16 FLuc	Sfp PPTase inh	RORgamma inh	ALDH1A1 inh
CC(=O)C(C(C)=O)C(NC(=O)c1cccnc1)(C(F)(F)F)C(F)(F)F	2.67µM	0	0	0	0
Cc1ccc2c(c1)NC(=O)C(CC(=O)NCCCN1CCc3ccccc3C1)O2 (stereo not drawn)	?	0	50µM	0	?
COc1ccc(CN(C(=O)Cc2c[nH]c3ccccc23)C(C(=O)NC2CCCCC2)c2ccc(C)o2)cc1 (stereo not drawn)	0	0[0.365 µM]	0	0	6.31µM
CCOC(=O)OCC1OC(c2ccccc2)C=CC1OC(=O)OCC (stereo not drawn)	-	0[10 µM]	0	0[10 µM]	0[13.5 µM]
CC1=NN(C(=O)Cc2ccc([N+](=O)[O-])cc2)C(O)(c2ccccc2)C1 (stereo not drawn)	0	12.6µM	0	8.91µM	0
O=C(/C=C/c1ccc(Cl)cc1)NC(=S)Nc1ccc(NC(=O)c2ccco2)cc1	0	7.1µM	0	4.5µM	0
N#CCSc1nc2ccc(N3CCCCC3)cc2c(=O)n1Cc1ccccc1	0	?	0	3.5µM	?
C=C1C(=O)O[C@H]2C[C@]3(C)C([C@@H](OC(=O)/C(C)=C/C)[C@H]12)[C@](C)(O)CC[C@H]3O (stereo partly drawn)	0	?	0	11µM	-
Oc1ccccc1Nc1nc(-c2ccccc2O)nc2ccccc12	0	0	0	0	-
C=CCn1c(Cc2c[nH]c3ccccc23)n[nH]c1=S	0	0	?	0[10 µM]	8.9µM
